DAT uptake mod – changed hDAT dopamine uptake under cocaine IC80, either direction, primary screen, cocaine antagonist project, cell-based, LLC-PK1 hDAT, [14C]-dopamine uptake, MLSMR; LLC-PK1 hDAT cells, [14C]-dopamine uptake with cocaine IC80; actives deviate in either direction; B-score at 10 µM; hit rate 1.3% among 110,000; AID 449768, 2010;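 active = Z score or B-score, a plate-position-corrected score, falls beyond the plate's 99.7% confidence bounds, in either direction; inactive = both scores lie inside the 99.7% bounds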
Target sequence (Q01959 whole entry, looked up): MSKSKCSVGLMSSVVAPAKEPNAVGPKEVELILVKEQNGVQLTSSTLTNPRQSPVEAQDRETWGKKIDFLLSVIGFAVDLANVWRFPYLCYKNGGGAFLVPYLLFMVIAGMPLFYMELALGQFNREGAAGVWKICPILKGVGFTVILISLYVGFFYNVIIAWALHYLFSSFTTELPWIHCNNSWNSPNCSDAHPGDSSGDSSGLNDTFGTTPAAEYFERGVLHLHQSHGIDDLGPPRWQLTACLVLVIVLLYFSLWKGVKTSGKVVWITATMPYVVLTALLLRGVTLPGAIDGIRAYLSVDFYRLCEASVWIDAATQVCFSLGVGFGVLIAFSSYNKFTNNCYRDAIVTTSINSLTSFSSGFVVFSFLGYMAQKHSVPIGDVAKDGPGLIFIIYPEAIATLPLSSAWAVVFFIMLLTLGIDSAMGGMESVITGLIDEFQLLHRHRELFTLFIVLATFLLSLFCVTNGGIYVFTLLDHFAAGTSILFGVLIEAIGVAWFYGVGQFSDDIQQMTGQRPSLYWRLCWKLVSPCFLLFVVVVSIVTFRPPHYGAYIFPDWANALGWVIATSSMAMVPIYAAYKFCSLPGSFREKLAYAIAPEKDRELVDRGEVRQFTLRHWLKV
PTK2B oligo ant – antagonists of Pyk2 self-association, primary screen, Q293 cells, FERM NanoBiT luminescence, HTS; Protein-tyrosine kinase 2-beta (Homo sapiens), Q14289; active compounds read low; z-score (the deposit names both 25 µM and 10 µM); hit rate 0.83% among 99,000;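 active = Z-score of -3 or lower, scaled per plate to the spread of control and sample wells; inactive = z-score above -3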;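 also: negative z-score means lost luminescence so less FERM oligomerization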
Mac1 fbg enh – enhancers of CD11b/CD18 adhesion to fibrinogen, primary screen, K562 cells, luminescence; ATPlite luminescence; activation, % at 10 µM; hit rate 0.07% among 93,000;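 active = 10 µM primary screen giving 50% or more activity, confirmed by 40% or more on retest at that dose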
FAK blocker – FAK kinase inhibitors, primary screen, biochemical. inhibition, %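 (tested at 7 µM)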. biochemical FAK kinase activity assay. hit rate 0.84% among 97,000; in the data active = inhibition above about 19%
Mac1 fbg inh – inhibitors of CD11b/CD18 adhesion to fibrinogen, primary screen, K562 cells, luminescence; Integrin beta-2 (Homo sapiens) + Integrin alpha-M (Homo sapiens), P05107+P11215; ATPlite luminescence; Mn2+ added to activate the integrin; inhibition, % at 10 µM; hit rate 0.54% among 93,000;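 active = primary inhibition of 50% or more at 10 µM, then 40% or more on retest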
D1 allo mod – D1 CRE-luciferase signal change, two-sided – cell-based, HEK293 D1, dopamine EC30, D1 allosteric modulator project, primary screen | D(1A) dopamine receptor (Homo sapiens), P21728 | dopamine EC30 potentiation; actives deviate in either direction | B-score at 10 µM | hit rate 5.9% among 58,000 | AID 641, 2007;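 active = luminescence count or its row- and column-corrected plate score outside the 99.7% band of the plate's sample wells, on either side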
D1 PAM confirm – D1 receptor positive allosteric modulators, retest, confirmation, cell-based, HEK293 D1, CRE-luciferase, duplicate. shares compounds with D1 allo mod. dopamine EC30 potentiation; active compounds read high. luminescence at 10 µM. hit rate 88% among 2,200. AID 642, 2007;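 active = luminescence in either of two replicates above the same-plate mean plus 3 SD of the low-dose dopamine control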
D1 no dopamine – D1 receptor agonism without dopamine, confirmation, mechanism study for D1 allosteric modulator project, cell-based, HEK293 D1, CRE-luciferase, secondary assay 1. shares compounds with D1 allo mod. luminescence, no dopamine; active compounds read high. luminescence at 10 µM. hit rate 0.8% among 1,900. AID 646, 2007; in the data active = luminescence above about 3900
Isoprot counter – counter-screen for D1 modulators: isoproterenol response in HEK293 cells; calls only at 10 µM; AID 647; HEK293 D1 CRE-luciferase, isoproterenol EC30 counter-screen; hit rate 63% among 2,200; shares compounds with D1 allo mod;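 active = luminescence in either replicate above plate mean of wells with a partly effective reference agonist dose plus 3 SD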;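 also: isoproterenol raises cAMP through native beta-adrenoceptor Gs so signal bypasses D1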
Of the large screens only hits and unclear results are named; the others gave an inactive call (follow-up assays come after a bar, where shown). Many of the other results were omitted from the sample, so hits are more common in it than they were.

COc1nc(NC(C)C)nc(NC(C)C)n1	none (no result: D1 allo mod)
COC(=O)c1c(C)n(Cc2ccco2)c2ccc(O)cc12	none (no result: D1 allo mod)
CCCCc1nc2ccccc2c(=O)n1-c1ccc(O)cc1	D1 allo mod 3.69 (no result: Mac1 fbg enh, Mac1 fbg inh) | D1 PAM confirm 8012 | D1 no dopamine inactive | Isoprot counter active
O=c1[nH]c(=O)n(CCc2ccc(F)cc2)c(O)c1C=NCCCN1CCOCC1	D1 allo mod 12.2 | D1 PAM confirm inactive | D1 no dopamine inactive | Isoprot counter inactive
CCC(=NCCCN(CC)CC)c1c(O)n(C2CCCCC2)c(=O)[nH]c1=O	none
N#CC1=C(N)Oc2c(c(=O)oc3ccccc23)C1c1cccnc1 (configuration not stated)	none (no result: FAK blocker)
CC(=NCc1cccnc1)c1c(O)n(C2CCCCC2)c(=O)[nH]c1=O	D1 allo mod 5.96 | D1 PAM confirm 9208 | D1 no dopamine inactive | Isoprot counter active
CCN1C[C@@]2(COC)C3[C@@H](OC)[C@H]4[C@@H]1[C@@]3(C1C[C@@]3(O)[C@H](OC(=O)c5ccccc5)C1[C@]4(OC(C)=O)[C@@H](O)[C@H]3OC)[C@@H](OC)C[C@H]2O (some centres not stated)	none (no result: PTK2B oligo ant, Mac1 fbg enh, FAK blocker, Mac1 fbg inh, D1 allo mod)
Cc1[nH]c2c(C(F)(F)F)cccc2c1CCN	D1 allo mod 7.8 (no result: FAK blocker) | D1 PAM confirm inactive | Isoprot counter inactive
Cc1nc2ncnn2c(C)c1CCC(=O)N1CCC2(CC1)OCCO2	D1 allo mod 2.8 | D1 PAM confirm inactive | D1 no dopamine inactive | Isoprot counter inactive
Cc1nn(Cc2ccccc2)c(Cl)c1C(=O)NC1CCCc2ccccc21 (configuration not stated)	none (no result: DAT uptake mod, PTK2B oligo ant, FAK blocker, D1 allo mod)
Cc1n[nH]c(C)c1CCN	none
CN1C(=O)C(=Cc2ccccc2Oc2ccc(Cl)cc2)C(=O)N(C)C1=O	PTK2B oligo ant -3.92 (no result: D1 allo mod)
CCn1nc(-c2ccccc2)nc2c(=O)n(C)c(=O)nc1-2	D1 allo mod -8.71 (no result: Mac1 fbg enh, FAK blocker, Mac1 fbg inh)
Cc1nc2cc(-c3ccccc3)nn2c(C)c1CCC(=O)N1CCC2(CC1)OCCO2	none (no result: FAK blocker)
COC(=O)C1=C(c2cccc(OC)c2OC)C[C@@H]2CC[C@H]1N2C(=O)N1CCC(C)CC1	none (no result: PTK2B oligo ant, Mac1 fbg enh, FAK blocker, Mac1 fbg inh, D1 allo mod)
CC(Cc1ccccc1Sc1ccc(O)cc1)N(C)C (configuration not stated)	none (no result: D1 allo mod)
CC(=NCc1ccco1)c1c(O)n(Cc2ccccc2)c(=O)[nH]c1=O	D1 allo mod 4.47 | D1 PAM confirm 10196 | D1 no dopamine inactive | Isoprot counter active
COC(=O)c1c(N)n(Cc2ccc(OC)cc2)c2nc3ccccc3nc12	D1 allo mod 6.99 (no result: FAK blocker) | D1 PAM confirm 8940 | D1 no dopamine inactive | Isoprot counter active
COc1ccc(NP(=O)(Nc2ccc(OC)cc2)Oc2ccccc2)cc1	none (no result: DAT uptake mod, PTK2B oligo ant, FAK blocker, D1 allo mod)
Fc1ccc2c(c1)nnn2C1CCN(Cc2ccccc2)CC1	D1 allo mod -4.42
CCOC(=O)c1cc2c(cn1)[nH]c1ccccc12	D1 allo mod 16.4 (no result: PTK2B oligo ant, Mac1 fbg enh, FAK blocker, Mac1 fbg inh) | D1 PAM confirm 15472 | D1 no dopamine inactive | Isoprot counter active
CCCCc1nc2ccccc2c(=O)n1-c1ccccc1[N+](=O)[O-]	none (no result: Mac1 fbg enh, Mac1 fbg inh, D1 allo mod)
Cc1cccc(C)c1OP(N)(=O)OCC(F)(F)F (configuration not stated)	none (no result: DAT uptake mod, Mac1 fbg enh, FAK blocker, Mac1 fbg inh, D1 allo mod)
CCCCn1c(O)c(C=NC2CCCCC2N)c(=O)[nH]c1=O (configuration not stated)	DAT uptake mod -8.77
CN1C(=O)C2C[C@@]3(Br)c4ccccc4N(OOSc4ccccc4)[C@H]3N2C(=O)[C@@H]1Cc1ccccc1 (some centres not stated)	none (no result: PTK2B oligo ant, Mac1 fbg enh, FAK blocker, Mac1 fbg inh, D1 allo mod)
COc1ccc(Cc2nccc3cc(OC)c(OC)cc23)cc1OC	D1 allo mod 13.1 (no result: PTK2B oligo ant, Mac1 fbg enh, FAK blocker, Mac1 fbg inh) | D1 PAM confirm 7016 | D1 no dopamine inactive | Isoprot counter active
COC(=O)C1=C(c2cc3ccccc3o2)C[C@@H]2CC[C@H]1N2C(=O)N1CCOCC1	none (no result: PTK2B oligo ant, Mac1 fbg enh, FAK blocker, Mac1 fbg inh, D1 allo mod)
CC(=O)c1ccc2c(c1)C1C(Cl)C(Sc3ccccc3[N+](=O)[O-])CC1C(c1ccccc1[N+](=O)[O-])N2 (configuration not stated)	PTK2B oligo ant -3.44 (no result: Mac1 fbg enh, Mac1 fbg inh, D1 allo mod)
COCCOC(=O)c1c(N)n(Cc2ccc(OC)cc2)c2nc3ccccc3nc12	D1 allo mod 6.33 (no result: FAK blocker) | D1 PAM confirm 12708 | D1 no dopamine inactive | Isoprot counter active
COC1=CCC2([N+](=O)[O-])CN(C)CC1([N+](=O)[O-])C2 (configuration not stated)	none (no result: DAT uptake mod, PTK2B oligo ant, FAK blocker, D1 allo mod)
Cn1c(O)c(C(=O)c2ccccc2)c(=O)n(C)c1=O	D1 allo mod 8.43 (no result: Mac1 fbg enh, Mac1 fbg inh) | D1 PAM confirm inactive | D1 no dopamine inactive | Isoprot counter inactive
CCOC(=O)c1c(C)n(Cc2ccco2)c2ccc(OC)cc12	D1 allo mod 3.92 | D1 PAM confirm inactive | D1 no dopamine inactive | Isoprot counter inactive
Cc1nn(Cc2ccccc2)c(C)c1C(=O)OCC(=O)Nc1ccccc1SCC#N	D1 allo mod 4.23 | D1 PAM confirm 8752 | Isoprot counter active
Cc1nn(-c2ccccc2)c(Cl)c1C1C(C#N)=C(N)Oc2c1c(=O)oc1ccccc21 (configuration not stated)	PTK2B oligo ant -3.2
CCC(=NCc1cccnc1)c1c(O)n(C2CCCCC2)c(=O)[nH]c1=O	PTK2B oligo ant -3.52, D1 allo mod 14.5 | D1 PAM confirm 9572 | D1 no dopamine inactive | Isoprot counter active
Cc1c(C(=O)N2CCC3(CC2)OCCO3)sc2ncnc(N3CCN(c4ccccn4)CC3)c12	D1 allo mod -6.7 (no result: FAK blocker)
Cc1nc2c(-c3ccc(F)cc3)c(C)nn2c(C)c1CCC(=O)N1CCC2(CC1)OCCO2	D1 allo mod 6.14 (no result: FAK blocker) | D1 PAM confirm 7792 | D1 no dopamine inactive | Isoprot counter active
